Source: the OligoGym collection

biological target: ANKRD22; assay: pooled miR-30 sensor sort-seq; sequence = guide strand; conditions: shRNA
Further: reference of the scale not given here.

Row | Sequence | sensor-assay potency score (higher = more potent)
1 | TACAAGAGCCTCATTCTGCTTT | -0.0713
2 | ATCTGTAGCATTAACTTCGACG | -1.27
3 | TTGACATTAGCATTTCTTCTTA | -0.439
4 | TAGCATTAACTTCGACGCCAGC | -1.11
5 | TTTTGAGGTTGACATTAGCATT | -1.7
6 | TTATTGTGGGGTCTGCACGGGC | -0.753
7 | TTGTCTTTGATACCATGAGGAA | -1.48

biological target: ANKRD23; assay: as above; conditions: shRNA

Row | Sequence | sensor-assay potency score (higher = more potent)
8 | TGTCTCAGTCGCTTTTTCCGTC | -0.0673
9 | TTATCCAGATTAAATCTGGTAC | -0.803
10 | TCTTTCTCCACTTACCAACTGC | -0.293
11 | AAATCTTTCAAGTTTCTTCTTC | 0.216
12 | TTCCAATTTCAGCTTCTCCCGG | -0.86
13 | TAATTTGAAACGTACAGACGGT | 0.00484
14 | TCTTTGAACCAAGTTTTCCAAG | -1.3
15 | TTCTCCACTTACCAACTGCTGA | -0.872
16 | TTTTCCACATAGTAACAACAGC | -1.09
17 | TAGAGCAGCAGTAGCTTCATGG | -0.653
18 | TTAAGATTCACTTTCTGGCGTT | -0.127
19 | TTCATGGCTTTGTAGCTGCCGT | -0.986
